From PubChem
The list is not random: actives were taken first. Their share in the collection is about 11%.
Tau FP inhib: qHTS for Inhibitors of Tau Fibril Formation, Fluorescence Polarization. K18 P301L tau heparin fibrillization, Alexa594 FP, 6 h. AID 1468, 2008. hit rate 0.39% among 280,000. Potency, µM (series often up to 57.7 µM), actives largely listed as inhibitors. Microtubule-associated protein tau (Homo sapiens), P10636; also: nearly all actives have a fitted effect of over 55% in size
Target sequence (P10636 561-689 P618L limits assumed): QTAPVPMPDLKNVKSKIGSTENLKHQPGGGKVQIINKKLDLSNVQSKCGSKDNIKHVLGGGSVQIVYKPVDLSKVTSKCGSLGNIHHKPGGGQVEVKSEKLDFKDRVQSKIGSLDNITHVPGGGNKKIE
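FP of Alexa 594-tau after heparin (20 uM) induction. Substrate: human K18 P301L, 15 uM unlabeled, 0.24 uM labeled. Buffer 100 mM sodium acetate pH 7. 6 hr, 37 C.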
Tau fibril ThT: qHTS for Inhibitors of Tau Fibril Formation, Thioflavin T Binding | recombinant tau K18 P301L, heparin-induced fibrillization, ThT fluorescence | Potency, µM (top dose mostly 57.4 µM), most hits filed as inhibitors | hit rate 2.1% among 270,000 | AID 1460, 2008; also: nearly all actives have a fitted effect of over 55% in size
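Using a mix of unlabeled (15 uM) and Alexa 594-labeled (0.24 uM) tau K18 P301L, heparin-triggered fibrillization over 6 hr at 37 C was scored by ThT fluorescence.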
G9a block: qHTS Assay for Inhibitors of Histone Lysine Methyltransferase G9a; Histone-lysine N-methyltransferase EHMT2 (Homo sapiens), Q96KQ7; G9a H3K9 monomethylation, AlphaScreen, 2 h; Potency, µM (top dose mostly 102 µM), usual class: inhibitors; hit rate 8.8% among 350,000; AID 504332, 2011; also: nearly all actives have a fitted effect of over 75% in size
Target sequence (Q96KQ7 913-1193 limits assumed): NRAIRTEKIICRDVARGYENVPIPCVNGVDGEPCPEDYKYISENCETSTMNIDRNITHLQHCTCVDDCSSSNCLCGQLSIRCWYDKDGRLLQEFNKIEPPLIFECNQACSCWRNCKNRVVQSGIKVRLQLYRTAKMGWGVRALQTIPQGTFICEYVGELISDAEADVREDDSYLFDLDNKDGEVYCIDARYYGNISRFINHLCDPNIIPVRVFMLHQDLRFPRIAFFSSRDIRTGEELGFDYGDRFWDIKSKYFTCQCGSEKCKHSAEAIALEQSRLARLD
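G9a (20 nM) was preincubated 15 min with compound, then reacted 2 h at room temperature with 500 nM biotin-H3K9 peptide and 20 µM SAM. Monomethyl-H3K9 detected by AlphaScreen using anti-H3K9me1 antibody.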
Sfp PPTase inh: qHTS Assay for Inhibitors of Bacillus subtilis Sfp phosphopantetheinyl transferase (PPTase). AID 1490, 2009. Biochemical Sfp PPTase activity, qHTS. hit rate 3.5% among 310,000. Potency, µM, actives largely listed as inhibitors;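 also: the enzyme is Sfp with the accession as filed and its product quenches rhodamine fluorescence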
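Step 1, compound plus 15 nM Sfp-PPTase, 15 min, room temperature. Step 2, add rhodamine-CoA (5 uM) and BHQ-2-YbbR (12.5 uM). Step 3, read 525/598 nm fluorescence at 0 and 30 min.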
Tau fluor counter: Counterscreen qHTS for Inhibitors of Tau Fibril Formation, Fluorescence Polarization; Potency, µM (titrated, usually from 57.7 µM); hit rate 0.93% among 280,000; tau K18 P301L (four-repeat tau fragment) Alexa594 fluorescence, heparin fibrillization; AID 1463, 2008; also: nearly all actives have a fitted effect of over 55% in size
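Human K18 P301L tau (15 uM unlabeled plus 0.24 uM Alexa 594-labeled, final) in 100 mM sodium acetate pH 7 was mixed with compound and 20 uM heparin and incubated 6 hr at 37 C.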
Coupling enz: qHTS Assay for Inhibitors of Fructose-1,6-bisphosphate Aldolase from Giardia Lamblia: Coupling assay counterscreen | coupling enzyme system counterscreen, AmpLite Red fluorescence | activity change, negative = inhibition, % at 58.2 µM, hits read low | hit rate 0.67% among 290,000; in the data active = activity change below about -30%
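Activity here indicates interference with the coupling reaction, not aldolase inhibition. Compounds at 57.5 uM final met coupling enzymes for 10 min at RT; substrate and AmpLite Red detection followed, with a 525/598 nm fluorescence read after 20 min.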
A number is an active result; - = inactive; ? = inconclusive; . = no result shown; [ ] = remark or other dose. Unless noted, calls follow the shape of the dose curve; as a rule, active = well fitted curve in the direction sought with a large enough effect; inconclusive = small, poorly fitted or top-dose-only effect, or another doubt; inactive = no such curve, though single readings can be large; an effect the other way counts as inactive or inconclusive.

SMILES	Tau FP inhib	Tau fibril ThT	G9a block	Sfp PPTase inh	Tau fluor counter	Coupling enz
CCOC(=O)N1CCN(C(=O)CSc2nnc3[nH]c(=O)c(C)c(C)n23)CC1	.	.	14.1µM	.	.	.
Cc1nc(-c2ccc(NC(=O)c3ccccc3)cc2)cs1	-[2.34 µM]	-	-	-	-	-
CCOC(=O)c1c(CSc2ccccc2)oc2ccc(O)cc12	?	?	-	-	?	-
O=C(c1ccc(N2CCCCC2)c([N+](=O)[O-])c1)N1CCN(c2ccccn2)CC1	-	?	?	-	-	-
COc1ccc(CN2CCN(C(=O)c3cccs3)CC2)c(OC)c1OC	-	-	?	?	-	-
O=C(Nc1ccc(F)cc1)C(c1ccccc1)N1CCN(CC(=O)N2CCOCC2)CC1 (centres undefined)	.	.	10µM	.	.	.
O=C(Nc1ccc(O)cc1)/C(=C/c1ccco1)NC(=O)c1ccccc1	-	-	-[12.7 µM]	-	-	-
N#Cc1ccc(OC(=O)c2cnccn2)cc1	.	.	32µM	-	.	-
COC(=O)c1ccc(N2CCc3ccccc32)c([N+](=O)[O-])c1	.	.	16µM	-	.	-
O=C(Nc1cccc(-c2nc3ccccc3[nH]2)c1)c1ccco1	?	-	?	-	-	-
CC(=O)Nc1ccc(NC(=O)CCCSc2nc3ccccc3[nH]2)cc1	-	-	-[12.7 µM]	-	-	-
O=C(O)Cn1c(O)c(C2=c3ccccc3=NC2=O)sc1=O	.	.	50µM	-	.	-
COc1ccc(CCn2c(-c3ccncc3)n[nH]c2=S)cc1OC	-	-	?	?	-	-
Cc1nc2ccccn2c(=O)c1NC(=O)c1cccc2ccccc12	.	.	-	.	.	.
c1cncc(CNc2cc(-c3ccoc3)ncn2)c1	.	.	-[0.501 µM]	56µM	.	-
O=C(Nc1cccc(F)c1)c1ccc2c(c1)N(Cc1ccccc1)C(=O)c1ccccc1S2(=O)=O	14µM	-	-	.	?	.
N#Cc1cc(Sc2ccccn2)c(Sc2ccccn2)cc1C#N	-	?	32µM	-	-	-
Cn1c(NNC(=O)/C=C/c2ccc3c(c2)OCO3)cc(=O)n(C)c1=O	-	.	.	-	-	-37
COc1ccccc1-n1c(SCC(=O)c2ccc(O)cc2O)nc2cc([N+](=O)[O-])ccc21	?	-	?	-	10µM[quencher]	-
CCOc1ccccc1OCCCCOc1ccccc1F	-	-	-	-	-	-
O=C(NC1CCCCCCC1)c1ccco1	-	-	-[12.7 µM]	-	-	-
Cc1ccc(NC(=O)Nc2nnc(SCC(=O)N3CCC(C)CC3)s2)cc1	?	-	-	.	?	.
CCOC(=O)C(=O)NCC(c1cccs1)S(=O)(=O)c1ccc(F)cc1 (centres undefined)	.	.	-[0.501 µM]	.	.	.
Cc1ccc(S(=O)(=O)N2CCOCC2)cc1C(=O)NC1CCCCCC1	.	.	-	-	.	-
O=C(CN1CCN(c2ccccc2)CC1)c1c[nH]c2ccccc12	.	.	-[2.33 µM]	-	.	-
SMILES	Tau FP inhib	Tau fibril ThT	G9a block	Sfp PPTase inh	Tau fluor counter	Coupling enz
CCc1cc2c(=O)oc(-c3ccc(F)cc3)nc2s1	.	.	.	-	.	-
CCOc1ccc(N/C(=C(/C(Cl)=C(Cl)Cl)[N+](=O)[O-])n2cncn2)cc1	-	?	25.1µM	-	-	-
COc1ccc(C(C[N+](=O)[O-])c2c(-c3ccccc3)cc3ccccn23)c(OC)c1 (centres undefined)	-	-	10µM	44.7µM	-	-
O=C(NCCC1CCCCN1S(=O)(=O)c1cccs1)C(=O)NCc1ccccc1 (centres undefined)	.	.	-	.	.	.
CCNC(=S)NNC(=O)c1ccc(OC)cc1	-	-	-	-	-	-
Cc1cc(NCc2ccncc2)ccc1Br	-	?	.	79.4µM	-	-
Cc1ccc2c(CN3CC(C)CC(C)C3)cc(=O)oc2c1 (centres undefined)	.	.	-	-	.	-
C/C=C/c1ccc(OCC(=O)Nc2cc(S(=O)(=O)N3CCOCC3)ccc2N2CCCC2)c(OC)c1	.	.	50µM	.	.	.
COc1ccc(S(=O)(=O)Nc2cc3c4c(c2)C(C)C(=O)N4CCC3)cc1OC (centres undefined)	.	.	44.7µM	.	.	.
CC(=O)N1CCN(c2ccc([N+](=O)[O-])cc2)CC1	-	-	-	-	-[2.34 µM]	-
COc1cnn(-c2ccc(C)cc2)c(=O)c1SCc1ccccc1	-	?	-	-	-	-
O=C1OC(/C=C/c2ccccc2)=NC/1=C/C=C/c1ccccc1	-	15.8µM	-	-	-	-
COCCNc1nc(C)c(C(C)=O)s1	-	-	40µM	-	-	-
COCCNC(=S)N1CCN(S(C)(=O)=O)CC1	-	-	-	-	-	-
CCOC(=O)c1c(NC(=O)c2cc(-c3ccccc3)on2)sc2c1CCCC2	-	-	-	.	-	.
O=C(CSc1ccc2nc(-c3ccccc3)cn2n1)Nc1ccccc1	-	-	-	.	-	.
CC(C)(C)c1ccc(/C=C/C(=O)c2ccc(NC3=NCCCS3)cc2)cc1	-	-	40µM	?	-	-
O=C(CSc1oc(-c2ccc(F)cc2)nc1S(=O)(=O)c1ccccc1)NC1CCCCC1	-	-	-	.	-	.
CCc1ccc(-n2nc(CO)c(C(=O)NCCCc3ccccc3)n2)cc1	-	?	-	.	-	.
Cc1cnc(CNc2cc(-c3ccoc3)ncn2)cn1	?	?	.	28µM	-	-
FC(F)(F)c1ccc(-c2noc(-c3ccccc3)c2I)cc1	-	-	-	-	-	-
CCN(CC)S(=O)(=O)c1ccc(C)c(NC(=S)N2CCN(C/C=C/c3ccccc3)CC2)c1	-	-	35µM	-	-	-
CN(C)C(=O)/C(C#N)=C\c1cc(Br)c(Sc2ccc(Cl)cc2)o1	?	?	-	-	-	-51
Cc1ccn2c(=O)nc(SCC(=O)N3CCC(Cc4ccccc4)CC3)nc2c1	.	.	-[0.501 µM]	.	.	.
N#CCOC(=O)C1CSC2(c3ccc(Br)cc3)CCC(=O)N12 (centres undefined)	-	-	-	-	-	-
COCCCNCCOCCOc1ccc(Cl)cc1C(C)(C)C	-	-	8.91µM	-	-	-
O=C(O)c1cccc(NN=C2c3ccccc3-c3ccccc32)c1	-	?	40µM	-	?	-
NC(N)=Nc1cc2ccccc2c2ccccc12	-	?	?	-	-	-33.8
